# Results taken from paper PMC3218832.
# Columns and labels:
# Experiment in all cases: protein binding microarray; high values mean tight binding
# Conditions in all cases: dsDNA, one strand shown
# RELARELA (p65 homodimer) = RELARELA (p65 homodimer) (Homo sapiens, UniProt Q04206 1-307)
# p50p50 homodimer = p50p50 homodimer (Homo sapiens, UniProt P19838 7-356)
# p52p52 homodimer = target: T1, p52p52 homodimer (Homo sapiens, UniProt Q00653 4-332)
# T1 sequence: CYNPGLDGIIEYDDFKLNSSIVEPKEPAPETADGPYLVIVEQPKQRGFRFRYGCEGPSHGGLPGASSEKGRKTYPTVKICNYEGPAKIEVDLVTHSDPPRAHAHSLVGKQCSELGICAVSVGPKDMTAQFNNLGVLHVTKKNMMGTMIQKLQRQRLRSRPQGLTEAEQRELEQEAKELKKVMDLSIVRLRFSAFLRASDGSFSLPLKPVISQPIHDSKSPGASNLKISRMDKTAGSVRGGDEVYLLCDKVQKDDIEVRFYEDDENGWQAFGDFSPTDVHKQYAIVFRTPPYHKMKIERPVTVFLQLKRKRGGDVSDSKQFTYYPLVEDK
# [1] = target: RELA (p65) subunit of heterodimer;p50 subunit (Homo sapiens;Homo sapiens, UniProt Q04206;P19838 1-307;7-356)
# [2] = target: RELA (p65) subunit of heterodimer;p52 subunit (Homo sapiens;Homo sapiens, UniProt Q04206;Q00653 1-307;4-332)
# RELB subunit;p50 subunit = RELB subunit;p50 subunit (Homo sapiens;Homo sapiens, UniProt Q01201;P19838 120-401;7-356)
# RELB subunit;p52 subunit = target: T2, RELB subunit;p52 subunit (Homo sapiens;Homo sapiens, UniProt Q01201;Q00653 120-401;4-332)
# T2 sequence 1: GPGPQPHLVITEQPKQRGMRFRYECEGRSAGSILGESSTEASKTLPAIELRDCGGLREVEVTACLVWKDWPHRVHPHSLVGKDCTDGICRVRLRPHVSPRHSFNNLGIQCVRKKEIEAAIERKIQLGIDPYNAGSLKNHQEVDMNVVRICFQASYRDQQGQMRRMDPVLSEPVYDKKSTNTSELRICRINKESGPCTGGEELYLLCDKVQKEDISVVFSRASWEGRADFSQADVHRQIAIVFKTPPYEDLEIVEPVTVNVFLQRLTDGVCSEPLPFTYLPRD
# T2 sequence 2: T1 sequence
# [3] = target: C-Rel subunit;p50 subunit (Homo sapiens;Homo sapiens, UniProt Q04864;P19838 1-285;7-356)
# [4] = target: T3, C-Rel subunit;p52 subunit (Homo sapiens;Homo sapiens, UniProt Q04864;Q00653 1-285;4-332)
# T3 sequence 1: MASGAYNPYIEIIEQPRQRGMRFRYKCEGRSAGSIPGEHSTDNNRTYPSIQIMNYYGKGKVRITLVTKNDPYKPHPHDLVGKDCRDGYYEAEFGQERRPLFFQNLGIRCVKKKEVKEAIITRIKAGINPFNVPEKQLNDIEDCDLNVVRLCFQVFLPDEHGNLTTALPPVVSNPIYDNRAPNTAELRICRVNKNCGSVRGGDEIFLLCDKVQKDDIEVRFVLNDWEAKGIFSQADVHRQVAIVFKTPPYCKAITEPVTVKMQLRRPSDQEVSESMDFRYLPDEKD
# T3 sequence 2: T1 sequence
# Chain of p50p50 homodimer (P19838 7-356): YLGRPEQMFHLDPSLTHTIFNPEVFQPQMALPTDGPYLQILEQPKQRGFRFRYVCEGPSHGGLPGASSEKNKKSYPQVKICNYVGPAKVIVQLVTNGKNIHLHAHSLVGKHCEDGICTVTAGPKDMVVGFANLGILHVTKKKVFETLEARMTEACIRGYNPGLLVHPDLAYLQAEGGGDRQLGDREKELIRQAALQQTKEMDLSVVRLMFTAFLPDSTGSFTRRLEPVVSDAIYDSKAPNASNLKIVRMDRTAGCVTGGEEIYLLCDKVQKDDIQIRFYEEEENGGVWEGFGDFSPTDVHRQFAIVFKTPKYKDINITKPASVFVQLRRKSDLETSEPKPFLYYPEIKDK
# Chain of RELA (p65) subunit of heterodimer;p50 subunit (Q04206 1-307, chain 1 of 2): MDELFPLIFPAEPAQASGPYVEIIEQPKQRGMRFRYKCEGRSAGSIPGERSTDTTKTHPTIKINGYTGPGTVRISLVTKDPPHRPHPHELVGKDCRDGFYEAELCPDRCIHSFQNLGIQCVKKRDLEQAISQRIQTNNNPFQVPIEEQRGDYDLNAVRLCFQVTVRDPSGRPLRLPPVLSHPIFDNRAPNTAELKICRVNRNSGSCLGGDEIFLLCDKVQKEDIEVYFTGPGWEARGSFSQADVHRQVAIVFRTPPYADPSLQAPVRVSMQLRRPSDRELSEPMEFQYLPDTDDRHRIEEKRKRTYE
# Chain of RELA (p65) subunit of heterodimer;p50 subunit (P19838 7-356, chain 2 of 2): as the sequence (P19838 7-356) above
# Chain of RELARELA (p65 homodimer) (Q04206 1-307): as the sequence (Q04206 1-307, chain 1 of 2) above
Sequence,binding signal (RELARELA (p65 homodimer)) [z-score],binding signal (p50p50 homodimer) [z-score],binding signal (p52p52 homodimer) [z-score],binding signal [1] [z-score],binding signal [2] [z-score],binding signal (RELB subunit;p50 subunit) [z-score],binding signal (RELB subunit;p52 subunit) [z-score],binding signal [3] [z-score],binding signal [4] [z-score]
GGAAGAGCCCT,-0.298,-0.632,-0.649,-0.191,-0.503,-0.91,-0.727,-0.606,-0.318
AGATATCTCCT,-0.509,-1.24,-0.623,-0.927,-1.03,-1.19,-1.06,-1.37,-0.83
AAAGTGGTCCC,-0.237,0.456,0.16,-0.319,-0.267,0.24,-0.0596,-0.25,-0.422
AAGAAGGTCCT,-0.0161,-1.4,-0.396,-1.13,-0.801,-0.786,-0.511,-1.3,-0.718
CGGTAAACCCT,0.285,-0.188,0.217,-0.158,0.0419,-0.151,-0.0534,-0.122,0.186
AAGAGCTTCCC,0.146,-0.795,-0.487,-0.305,-0.49,-0.563,-0.671,-0.423,-0.463
AGAGTCATCCT,-0.641,-2.61,-0.647,-1.23,-0.868,-1.06,-0.873,-1.63,-1.09
CAGAGTGTCCC,0.916,0.0211,0.161,0.185,0.144,0.304,0.434,0.274,0.221
GGAAATTTCCT,3.45,0.318,0.15,1.83,1.22,0.0518,0.485,0.9,1.42
CGGAATCCCCT,2.17,1.6,2.39,2.3,2.13,2.43,2.22,1.83,2.31
AAGGGCGTCCT,-1.14,-1.28,-0.61,-1.06,-0.909,-0.994,-0.788,-1.25,-0.659
GGGTGAATCCT,0.03,0.0518,0.368,-0.186,0.102,-0.241,-0.135,-0.176,-0.138
GAGGATTCCCC,2,1.1,2.67,2.18,2.19,2.43,2.09,1.54,2.11
CAAGTTCCCCT,0.677,1.46,2.18,1.97,1.77,2.27,2.14,1.56,1.84
AGGTTTATCCT,-0.465,-0.953,-0.558,-1.01,-0.905,-0.943,-0.798,-1.17,-0.61
CGAGACGCCCC,-0.513,0.148,-0.0437,0.0369,-0.155,0.237,0.231,0.27,-0.0784
CGATATATCCC,0.113,-0.443,-0.0767,-0.33,-0.28,-0.357,-0.154,-0.427,-0.465
GAAAACATCCC,0.244,-0.173,-0.106,-0.0842,-0.0683,-0.24,-0.321,-0.174,-0.211
CGAATCATCCC,-0.386,-0.966,-0.352,-0.734,-0.619,-0.644,-0.752,-0.745,-0.523
AAAGGCACCCT,-1.13,-0.88,-0.454,-0.697,-0.787,-0.685,-0.711,-1.07,-0.741
AAATGCTTCCC,0.511,-0.412,-0.425,-0.0858,-0.314,-0.27,-0.535,0.16,-0.384
AGAGATGCCCT,-0.748,-1.63,-0.655,-0.706,-0.889,-1.04,-0.94,-0.882,-0.704
CAGAGTGCCCT,-0.65,-1.13,-0.629,-0.784,-0.964,-0.897,-0.973,-0.975,-0.713
CGAAGATCCCC,-0.0141,0.983,1.06,1.41,1.15,1.5,1.11,1.04,1.05
AAAGAATTCCC,2.27,1.08,1.36,1.57,1.25,1.07,0.975,1.54,1.12
CGAATCGCCCT,-0.52,-1.41,-0.603,-0.694,-0.649,-0.752,-0.785,-0.785,-0.657
AAGAAATTCCC,2.91,1.19,1.64,1.53,1.32,1.27,1.39,1.36,1.67
CAGATGTTCCT,-0.208,-2.01,-0.586,-0.746,-0.87,-1.02,-0.843,-1.15,-0.842
CAAAGCGTCCT,-0.639,-1.46,-0.572,-0.956,-0.873,-0.99,-0.804,-1.53,-0.973
GGGAAAGCCCC,3.52,1.48,3.39,3.02,3.27,3.3,2.95,2.45,3.53
